In PubChem BioAssay AID1053133 (Broad Institute, 2014):
Several values for one entry are separate records, joined by “and”; a condition that tells them apart may be missing. Equal entries are not always repeated. Out of some 89,000 compounds screened, about 10 (0.01%) were called active. Not shown: some 10% with an inconclusive outcome. Rule as the data show it: active = activity change below about -37% (passing the limit was not always enough); inconclusive = no clear call, values can overlap the other calls; tested in A549 cells. These entries were drawn from the full list.

assay: blocks a specific stage of Vaccinia orthopoxvirus infection, primary screen, cell-based, single point (AID 1053133); details: Vaccinia-infected cells, mCherry/Venus stage reporter fluorescence, stronger effect = lower value, concentration not given here; activity change (Venus): measured here: Venus reporter, other viral stage

Which results are given for CO[C@H]1CN(C)C(=O)c2ccc(NC(=O)C3CCOCC3)cc2OC[C@H](C)NC[C@H]1C?
activity change (Venus): 1.25%; activity change (mCherry): -0.453% (inactive)

What does the source list for CN1c2ccc(C#Cc3cccnc3)cc2[C@H]2[C@H](CCN2S(=O)(=O)c2ccccc2)[C@@H]1CO?
activity change (Venus): -9.21%; activity change (mCherry): -5.16% (inactive)

Which activity change (Venus) does the source give for C[C@H](O)C#Cc1cnc2c(c1)C(=O)N([C@@H](C)CO)C[C@@H](C)[C@@H](CN(C)C(=O)Cc1ccccn1)O2 here?
The activity change (Venus) was 10.7%.

What about the activity change (mCherry) of the same molecule?
Its activity change (mCherry) is 17.6% (inactive).

What does the source list for O=C(C[C@H]1CC[C@H](NC(=O)CCN2CCCCC2)[C@@H](CO)O1)Nc1ccccc1?
activity change (Venus): 15.9%; activity change (mCherry): 7.83% (inactive)

For O=C(NCC[C@H]1CC[C@@H](NS(=O)(=O)c2cccc(Cl)c2)[C@@H](CO)O1)c1cnccn1, which activity change (Venus) is on record?
The activity change (Venus) was -5.45%.

And the activity change (mCherry)?
The activity change (mCherry) was -13.7% (inactive).

What does the source list for C[C@H](CO)N1C[C@H](C)[C@@H](CN(C)Cc2ccc(Oc3ccccc3)cc2)Oc2cc(-c3ccncc3)ccc2S1(=O)=O?
activity change (Venus): 1.19%; activity change (mCherry): 4.26% (inactive)

For CO[C@@H]1CC[C@H]2CCN(C)C(=O)C[C@@H](c3ccccc3)CN(C)C(=O)c3cc(C#N)ccc3OC[C@@H]1O2, which activity change (Venus) is on record?
Its activity change (Venus) is -9.45%.

What about the activity change (mCherry) of the same molecule?
Its activity change (mCherry) is -7.23% (inactive).

Which results are given for O=C(C[C@@H]1CC[C@H]2[C@@H](COC[C@H](O)CN2C(=O)Nc2ccccc2)O1)NCc1ccccc1F?
activity change (Venus): 9.72%; activity change (mCherry): 7.54% (inactive)

Which results are given for COc1cccc(S(=O)(=O)N2C[C@@H]3N[C@H](C2)C3c2ccc(-c3cccc(C(=O)N(C)C)c3)cc2)c1 (some centres undefined)?
activity change (Venus): -11.2%; activity change (mCherry): -13.4% (inactive)

For CCCC(=O)N1CC2(CCN(C(=O)C3CC3)CC2)c2c(n(C)c3cc(OC)ccc23)[C@H]1CO, which activity change (Venus) is on record?
The activity change (Venus) was -6.7%.

What about the activity change (mCherry) of the same molecule?
The activity change (mCherry) was -2.69% (inactive).

For COCC(=O)Nc1ccc2c(c1)OC[C@@H](C)N(Cc1ccccn1)C[C@H](C)[C@@H](OC)CN(C)C2=O, which activity change (Venus) is on record?
The activity change (Venus) was 15.4%.

And the activity change (mCherry)?
Its activity change (mCherry) is 16.4% (inactive).

What does the source list for C/C=C/c1ccc(C2[C@H]3CNC[C@@H]2N3C(=O)Nc2ccc(F)cc2)cc1 (some centres undefined)?
activity change (Venus): 2.48% and -0.546%; activity change (mCherry): 0.263% (inactive) and -2.6% (inactive)

What does the source list for COc1ccc2c3c([nH]c2c1)[C@H](CO)N(C(=O)CN1CCOCC1)CC31CN(C(C)=O)C1?
activity change (Venus): 24.1%; activity change (mCherry): 42.6% (inactive)

With C[C@@H]1CCCCO[C@@H](CN(C)C(=O)Cc2ccccc2)[C@H](C)CN([C@H](C)CO)C(=O)c2cc(NC(=O)Cc3ccccc3)ccc2O1 as the molecule, how does the activity change (Venus) read?
The activity change (Venus) was -23.2%.

And the activity change (mCherry)?
Its activity change (mCherry) is -29.2% (inactive).

What does the source list for CN(C)C(=O)c1ccc(-c2ccc([C@H]3[C@H](CO)N4C(=O)CN(C(=O)C5CCCC5)C[C@@H]34)cc2)cc1?
activity change (Venus): 3.62%; activity change (mCherry): 4.76% (inactive)

For CO[C@H]1CC[C@H]2CCN(C)C(=O)C[C@@H](c3ccccc3)CN(C)C(=O)c3cccc(C#N)c3OC[C@@H]1O2, which activity change (Venus) is on record?
The activity change (Venus) was 36.7%.

And the activity change (mCherry)?
Its activity change (mCherry) is 37.9% (inactive).

For COc1ccccc1CNC(=O)C[C@H]1CC[C@@H](NC(=O)CN(C)C)[C@@H](CO)O1, which activity change (Venus) is on record?
Its activity change (Venus) is 17.1%.

What about the activity change (mCherry) of the same molecule?
Its activity change (mCherry) is 6.13% (inactive).

For COCC#Cc1ccc([C@H]2[C@@H](CO)N3C(=O)CN(C(=O)C4CCCC4)C[C@@H]23)cc1, which activity change (Venus) is on record?
Its activity change (Venus) is 10.7%.

What about the activity change (mCherry) of the same molecule?
Its activity change (mCherry) is 14.5% (inactive).

For CO[C@@H]1CN(C)C(=O)c2cc(NS(=O)(=O)Cc3ccccc3)ccc2OC[C@H](C)NC[C@H]1C, which activity change (Venus) is on record?
Its activity change (Venus) is 3.49%.

And the activity change (mCherry)?
The activity change (mCherry) was -2.28% (inactive).

Which results are given for COc1ccc(NC(=O)N(C)C[C@H]2OCCCC[C@@H](C)Oc3ccc(NS(=O)(=O)c4ccc(F)cc4)cc3C(=O)N([C@H](C)CO)C[C@H]2C)cc1?
activity change (Venus): -16.7%; activity change (mCherry): -18% (inactive)

For O=C(C[C@@H]1CC[C@@H]2[C@H](COC[C@@H](O)CN2S(=O)(=O)c2cccc(Cl)c2)O1)N1CCOCC1, which activity change (Venus) is on record?
Its activity change (Venus) is 10.1%.

What about the activity change (mCherry) of the same molecule?
The activity change (mCherry) was 21.4% (inactive).

Which activity change (Venus) does the source give for O=C(C[C@@H]1CC[C@@H]2[C@H](COC[C@@H](O)CN2Cc2ccc(Cl)cc2)O1)NCc1ccccc1Cl here?
The activity change (Venus) was -11.5%.

And the activity change (mCherry)?
Its activity change (mCherry) is -7.35% (inactive).

What does the source list for O=C(C[C@@H]1CC[C@@H]2[C@H](COC[C@H](O)CN2S(=O)(=O)c2ccccc2)O1)N[C@H]1CCN(Cc2ccccc2)C1?
activity change (Venus): -6.28%; activity change (mCherry): -10.6% (inactive)

What does the source list for COc1cccc(NC(=O)Nc2ccc3c(c2)C(=O)N(C)C[C@H](OC)[C@@H](C)CN[C@@H](C)CO3)c1?
activity change (Venus): 13.8%; activity change (mCherry): 1.34% (inactive)

With CCC(=O)Nc1ccc2c(c1)OC[C@@H](C)N(Cc1ccccc1OC)C[C@H](C)[C@H](OC)CN(C)C2=O as the molecule, how does the activity change (Venus) read?
Its activity change (Venus) is -6.3%.

And the activity change (mCherry)?
Its activity change (mCherry) is -3.87% (inactive).

For COc1ccccc1-c1ccc([C@H]2[C@@H](CO)N(CC3CC3)C23CN(S(C)(=O)=O)C3)cc1, which activity change (Venus) is on record?
The activity change (Venus) was 0.302%.

And the activity change (mCherry)?
Its activity change (mCherry) is -10.8% (inactive).

Which activity change (Venus) does the source give for O=C(Nc1ccccc1F)N1CC(=O)N2[C@H](CO)[C@H](c3ccc(C#CC4CC4)cc3)[C@@H]2C1 here?
The activity change (Venus) was -0.75%.

And the activity change (mCherry)?
Its activity change (mCherry) is -2.67% (inactive).
